Sampled rows, rich in hits. Any-hit rate of the full collection: about 13%.
ALDH1A1 inh: qHTS Assay for Inhibitors of Aldehyde Dehydrogenase 1 (ALDH1A1). Potency, µM (highest dose often 75.3 µM), inactives show at the highest dose activity, negative = inhibition, hits mostly inhibitors. Purified ALDH1A1, NADH fluorescence, propionaldehyde substrate. 220,000 tested, 7.3% active. Aldehyde dehydrogenase 1A1 (Homo sapiens), P00352; active = well fitted inhibition curve with a large enough effect, not every such curve was filed as active; inconclusive = small, poorly fitted or top-dose-only effect, or another doubt; inactive = no such curve, though single readings can be large or run the other way;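 note: potency is the fitted concentration of half-maximal effect; plate controls were no enzyme wells and a reference inhibitor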
Target sequence (P00352 whole entry, looked up): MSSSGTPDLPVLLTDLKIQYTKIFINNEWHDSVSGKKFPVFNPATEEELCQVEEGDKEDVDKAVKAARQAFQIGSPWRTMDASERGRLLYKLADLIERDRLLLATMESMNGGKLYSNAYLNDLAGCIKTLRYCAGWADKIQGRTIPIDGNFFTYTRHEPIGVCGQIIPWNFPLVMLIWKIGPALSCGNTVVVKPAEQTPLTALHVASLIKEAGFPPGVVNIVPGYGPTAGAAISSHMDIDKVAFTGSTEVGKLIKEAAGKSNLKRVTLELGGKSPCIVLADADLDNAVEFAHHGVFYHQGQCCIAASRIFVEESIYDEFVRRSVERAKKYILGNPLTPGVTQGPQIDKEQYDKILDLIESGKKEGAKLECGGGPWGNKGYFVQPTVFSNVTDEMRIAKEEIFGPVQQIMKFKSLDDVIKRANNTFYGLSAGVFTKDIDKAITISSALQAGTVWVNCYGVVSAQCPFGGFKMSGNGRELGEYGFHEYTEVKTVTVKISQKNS
G9a block: qHTS Assay for Inhibitors of Histone Lysine Methyltransferase G9a. Histone-lysine N-methyltransferase EHMT2 (Homo sapiens), Q96KQ7. G9a H3K9 monomethylation, AlphaScreen, 2 h. Potency, µM (top dose mostly 102 µM), without a hit: at the highest dose activity, negative = inhibition, usual class: inhibitors. 350,000 tested, 8.8% active. AID 504332, 2011; note: potency is the fitted concentration of half-maximal effect; % is set by controls: 0 for no effect and ±100 for the full control effect; nearly all actives have a fitted effect of over 75% in size
Target sequence (Q96KQ7 913-1193 limits assumed): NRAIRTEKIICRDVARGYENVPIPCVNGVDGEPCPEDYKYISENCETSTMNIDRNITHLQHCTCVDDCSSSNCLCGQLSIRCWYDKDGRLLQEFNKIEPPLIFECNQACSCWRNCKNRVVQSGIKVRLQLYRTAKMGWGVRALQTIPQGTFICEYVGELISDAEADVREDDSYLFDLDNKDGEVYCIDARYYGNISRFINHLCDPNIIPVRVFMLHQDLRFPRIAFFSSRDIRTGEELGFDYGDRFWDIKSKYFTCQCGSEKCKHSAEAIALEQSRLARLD
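G9a (20 nM) preincubated 15 min RT with compounds, then 500 nM biotinylated H3K9 peptide and 20 uM SAM added; 2 h RT reaction. Monomethyl-H3K9 product detected by AlphaScreen with anti-H3K9me1 antibody, streptavidin donor and anti-rabbit IgG acceptor beads.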
miR-21 reporter: qHTS Assay for Modulators of miRNAs and/orActivators of miR-21; Potency, µM (highest dose often 38.3 µM), for the others: at the highest dose activity change, positive = activation, actives largely listed as activators; AID 2288, 2010; 340,000 tested, under 10 active; HeLa miR-21 FLuc reporter, luciferase, 48 h;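 note: % of control where 0% means no effect; miR-21 action dims this reporter so a rising signal means less miR-21 action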
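Using DMEM plus 10% FBS, HeLa miR-21-FLuc cells are incubated with test compounds (final up to about 40uM) for 48 hours; firefly luciferase signal is then imaged following reagent-mediated lysis.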
Lamin A splicing: qHTS Assay for Modulators of Lamin A Splicing; HeLa LMNA splicing GFP/RFP minigene ratio, 48 h; Potency, µM (doses to about 46.1 µM), without a hit: at the top dose ratio change, negative = inhibition, usual class: inhibitors; 200,000 tested, 0.01% active; AID 1487, 2009; active = well fitted inhibition curve with a large enough effect in the signal ratio, with a control signal flat, not every such curve was filed as active; inconclusive = small, poorly fitted or top-dose-only effect, or effect the other way, or a change in a side signal; the % refers to the signal ratio; note: potency is the fitted concentration of half-maximal effect; % is set by controls: 0 for no effect and ±100 for the full control effect
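S3 HeLa cells stably expressing lamin A-EGFP splicing minigene plus DsRed2, 600 cells/well, 48 h compound exposure at 37C. Laser-scanning cytometry; analysed as GFP (500-530 nm)/RFP (575-640 nm) total intensity ratio; 0.5% DMSO vehicle.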
Sfp PPTase inh: qHTS Assay for Inhibitors of Bacillus subtilis Sfp phosphopantetheinyl transferase (PPTase); 4'-phosphopantetheinyl transferase ffp (Bacillus subtilis), Q9F4F7; Biochemical Sfp PPTase activity, qHTS; Potency, µM, for the others: largest response in the series, negative = inhibition, most hits filed as inhibitors; 310,000 tested, 3.5% active;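 note: the enzyme is Sfp with the accession as filed and its product quenches rhodamine fluorescence; potency is the fitted concentration of half-maximal effect; 0% = enzyme reaction without inhibitor and -100% = no enzyme wells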
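Reaction rates are the 30-min fluorescence difference (ex 525, em 598 nm) in wells containing 15 nM Sfp, 5 uM rhodamine-CoA and 12.5 uM BHQ-2-YbbR at pH 7.6 with 10 mM MgCl2.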
KDM4E inh: qHTS Assay for Inhibitors of Human Jumonji Domain Containing 2E (JMJD2E) | JMJD2E catalytic domain, FDH-coupled NADH fluorescence (FDH is formaldehyde dehydrogenase) | 230,000 tested, 1.6% active | Lysine-specific demethylase 4E (Homo sapiens), B2RXH2 | Potency, µM (series often up to 57.1 µM), inactives show top-dose activity change, negative = inhibition, hits mostly inhibitors | AID 2147, 2009; active = well fitted inhibition curve with a large enough effect, not every such curve was filed as active; inconclusive = small, poorly fitted or top-dose-only effect, or another doubt; inactive = no such curve, though single readings can be large or run the other way;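 note: potency is the fitted concentration of half-maximal effect; 0% = wells with enzyme and -100% = buffer wells without enzyme; nearly all actives have a fitted effect of over 50% in size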
Numbers without * were called inactive; ? = inconclusive; . = not tested or not shown; [ ] = remark or other dose. Unless noted, calls come from the whole dose curve; as a rule, active = well fitted curve in the direction sought with a large enough effect; inconclusive = small, poorly fitted or top-dose-only effect, or another doubt; inactive = no such curve, though single readings can be large; an effect the other way counts as inactive or inconclusive.

SMILES	ALDH1A1 inh	G9a block	miR-21 reporter	Lamin A splicing	Sfp PPTase inh	KDM4E inh
O=C(COC(=O)c1ccccc1OC(F)F)Nc1ccc(N2CCCCC2)cc1	.	7.94µM*	.	.	.	.
Cc1cccc(C(=O)NCC(c2cccs2)N2CCOCC2)c1 (configuration not stated)	.	7.94µM*	.	.	.	.
O=C(Nc1cccc(Cl)c1)c1cccc(Oc2ccc([N+](=O)[O-])cc2Cl)c1	10µM*	20.7%[59 µM]	10.5%	?	18.0%	0.5%
COc1ccc(NC(=O)N2CCN(S(=O)(=O)c3ccc4c(ccn4C)c3)CC2)cc1OC	.	-18.6%[59 µM]	-6.3%	?	.	.
COc1ccc(OCC(=O)N/N=C2\CCCCc3ccccc32)cc1	-3.1%	-6.8%	-1.9%	.	3.5%	9.4%
CCc1cc(C(=O)O)c(NC(=O)C(c2ccccc2)c2ccccc2)s1	12.6µM*	-8.8%[59 µM]	-4.5%	-10.6%	16.2%	1.6%
COc1ccc(-n2c(Cc3cccn3C)nnc2SCC(=O)NCC2CCCO2)cc1 (configuration not stated)	-13.3%	?	0.2%	-9.2%	50.1µM*	-4.3%
COC(=O)c1cc(C#N)c(SCc2ccccc2)nc1C	?	250.1%	-22.3%	15.8%	-24.6%	0.8%
COc1ccc(NC2=C(c3ccccc3)C(=O)c3ccccc32)cc1Cl	.	13.3%[59 µM]	-20.1%	.	.	.
C=CCc1cccc(/C=N/NC(=O)C(C)Nc2cccc(C)c2)c1O (configuration not stated)	-1.1%	24.9%	27.3%	-29.2%[46 µM]	35.3%	20µM*
CCOc1ccc(N2C(=O)CC(Sc3n[nH]c(-c4ccccc4)n3)C2=O)cc1 (configuration not stated)	0.447µM*	-15.9%[0.501 µM]	0.0%	?	?	-20.8%
CN(Cc1ccccc1)Cc1nc2c(c(=O)n(C)c(=O)n2C)n1Cc1ccc(Cl)cc1	?	10.8%[59 µM]	-1.0%	-9.4%	-18.0%	-2.1%
CC1=CC(C)(C)N2C(=O)C(=Nc3ccc(O)cc3)c3cccc1c32	.	5.01µM*	29.2%	.	?	12.6µM*
CCN1CCN(C(=O)c2c(-c3c(Cl)cccc3Cl)noc2C)CC1	.	-35.6%	0.9%	.	9.8%	.
CCOC(=O)c1c(C)[nH]c(C)c1S(=O)(=O)NCC(=O)NCc1ccc(C)cc1	.	4.1%[59 µM]	-2.3%	.	.	.
C/C(CC(=O)NCc1ccccc1)=N\NC(=O)c1cnccn1	-5.9%	39.8µM*	-7.0%	-13.8%	?	24.4%
COc1ccc(C(=O)Oc2cc3c4c(c2)C(C)=CC(C)(C)N4C(=O)C3=O)cc1OC	?	-46.3%	-0.3%	-11.9%	-16.6%	-9.8%
CC1(C)Cc2c(C#N)c(NCC3CCCO3)nc(-c3ccco3)c2CO1 (configuration not stated)	?	10µM*	1.5%	6.1%	7.94µM*	?
Cc1ccc(NC2=CC(=O)C(=O)c3ccccc32)c(C)c1	.	-1.7%[2.33 µM]	.	.	.	.
COCCn1nnnc1C(c1cc2cccc(C)c2[nH]c1=O)N1CCN(c2ccccc2F)CC1 (configuration not stated)	15.8µM*	3.16µM*	-0.4%	10.6%	14.1µM*	?
Cc1ccc(CN2CCN(/N=C/c3cccn3C)CC2)c(C)c1	-4.1%	25.1µM*	-1.1%	-25.7%[9.22 µM]	-5.8%	-5.3%
N/C(=N\OC(=O)COc1ccc2ccccc2c1Br)c1cccnc1	8.5%	2.5%	-30.1%	?	-15.2%	-17.3%
O=C1C=C[C@@H](O)[C@H]2[C@@H]3C(=O)N(Cc4ccc5c(c4)OCO5)C(=O)[C@@H]3CC[C@H]12	-8.3%[13.5 µM]	.	.	.	10.3%	.
c1ccc(CCNc2nc(-c3ccccn3)nc3ccccc23)cc1	.	-27.8%	?	.	-11.7%	5.8%
O=C(CN(CCc1ccccc1)C(=O)CNS(=O)(=O)c1ccccc1)NCc1ccco1	-13.5%	22.9%[59 µM]	2.5%	5.9%	16.1%	2.7%
SMILES	ALDH1A1 inh	G9a block	miR-21 reporter	Lamin A splicing	Sfp PPTase inh	KDM4E inh
COC(=O)c1ccc(OCCCCN2CC(C)OC(C)C2)cc1 (configuration not stated)	?	2.82µM*	-5.2%	7.6%[46 µM]	56.2µM*	?
CCN1C(=O)C(CC(=O)Nc2ccc(C)cc2C)Nc2cc(S(=O)(=O)N(C)C)ccc21 (configuration not stated)	28.2µM*	-32.1%	0.8%	.	11.7%	-7.2%
COC(=O)c1sc(S(=O)(=O)N2CCCCC2C)c(C(=O)OC)c1C (configuration not stated)	.	0.7%[12.7 µM]	.	.	.	.
O=C1CC(N2CCN(Cc3ccccc3)CC2)C(=O)N1c1ccc2c(c1)OCCO2 (configuration not stated)	7.08µM*	?	-3.4%	0.8%	-0.9%	2.4%
C/C(=N\NS(=O)(=O)c1cccc([N+](=O)[O-])c1)c1cccnc1	?	31.6µM*	-1.3%	?	?	-20.8%
CN1CCCN(Cc2cccc3ccccc23)CC1	.	.	1.3%	.	-29.8%	.
COC(=O)c1scc(-c2ccc(C)cc2)c1S(=O)(=O)N1CCN(c2ccc(C)cc2C)CC1	.	-3.8%[59 µM]	15.2%	-15.2%[46 µM]	.	.
CC1(C)Cc2c(C#N)c(NC3CCCCC3)nc(-c3ccco3)c2CO1	?	11.2µM*	9.7%	-9.5%	3.55µM*	?
CCOC(=O)c1c(C)[nH]c(C)c1S(=O)(=O)NCCc1ccco1	.	-10.8%[59 µM]	-5.2%	.	17.3%	.
COC(=O)/C(=C\C(=O)c1ccccc1)Nc1ccc(OC)cc1	?	14.1µM*	-50.6%	.	2.8%	?
Cc1cccc(-n2c(C)cc(C(=S)N3CCOCC3)c2C)c1C	?	?	-3.8%	4.0%[46 µM]	13.7%	6.5%
Cc1ccc(S(=O)(=O)Nc2cc(C(C(=O)OC(C)C)C(=O)C(F)(F)F)c(O)c3ccccc23)c(C)c1 (configuration not stated)	-4.6%	39.8µM*	10.1%	3.7%	56.2µM*	-8.3%
CC(C)CNC(=O)C(=O)Nc1c2c(nn1-c1ccc(Cl)cc1)CSC2	.	37.3%[59 µM]	-6.6%	-6.6%[46 µM]	.	.
O=C(Nc1cccc(Cl)c1)Nc1nccs1	3.4%	-13.2%[59 µM]	-24.3%	?	50.1µM*	6.6%
CCOc1cc(/C=N/NC(=O)C(=O)NCCCOC(C)C)cc(Br)c1O	-0.6%	?	-2.8%	-0.2%	-0.6%	-5.7%
COc1ccc(NS(=O)(=O)NC(=O)c2c[nH]c3ccccc23)cc1	.	?	-5.3%	.	15.5%	.
COCC(=O)N1CCC(Oc2ccc(C(=O)N(C)CCCC3CCCC3)cc2)CC1	.	18.5%[59 µM]	13.3%	.	10.6%	.
